Measured values from PubChem BioAssay AID1159580 (chemical genetic matrix, 2015).
Hit rate of the full screen: of about 5,500 compounds, about 2,000 (36%) were called active. Not shown: some 18% with an inconclusive outcome. No stated cut-off is given here; in the data, active means normalized growth mostly below about 0.91 (no sharp cut-off); inconclusive means no clear call, values can overlap the other calls; inactive means mostly above about 0.92. The list shows a part of the results.

Experiment: chemical genetic growth profiling, strain panel (AID 1159580);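 further: tested at 20 µM; growth read once vehicle control cultures reached saturation at 30 °C; 1 = growth at the plate median or of vehicle wells; lower values mean less growth of the strain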
Conditions: growth OD

Measured: normalized growth

C/C=C1\[C@H]2C=C(C)C[C@]1(N)c1ccc(=O)[nH]c1C2
inactive: S. cerevisiae deletion strains, locus YJR075W, strain HOC1, active compounds read low 0.997 | S. cerevisiae deletion strains, locus YKL009W, strain mrt4, active compounds read low 1.01 | S. cerevisiae deletion strains, locus YKL068W, active compounds read low 1.01 | S. cerevisiae deletion strains, locus YKL085W, strain MDH1 (second series), active compounds read low 1 | S. cerevisiae deletion strains, locus YKL085W, strain MDH1, active compounds read low 1 | S. cerevisiae deletion strains, locus YKL160W, strain elf1, active compounds read low 0.989 | S. cerevisiae deletion strains, locus YKL190W, strain CNB1, active compounds read low 1.01 | S. cerevisiae deletion strains, locus YKR001C, strain vps1, active compounds read low 1.03 | S. cerevisiae deletion strains, locus YKR026C, strain gcn3, active compounds read low 1.02 | S. cerevisiae deletion strains, locus YKR091W, strain srl3, active compounds read low 1.02 | S. cerevisiae deletion strains, locus YLL001W, strain dnm1, active compounds read low 1.02 | S. cerevisiae deletion strains, locus YLL026W, active compounds read low 1.01 | S. cerevisiae deletion strains, locus YLL041C, strain sdh2, active compounds read low 1.02 | S. cerevisiae deletion strains, locus YLR027C, strain aat2, active compounds read low 1.02 | S. cerevisiae deletion strains, locus YLR039C, strain RIC1, active compounds read low 1.05 | S. cerevisiae deletion strains, locus YLR058C, strain SHM2, active compounds read low 1.01 | S. cerevisiae deletion strains, locus YLR102C, strain apc9, active compounds read low 1.02 | S. cerevisiae deletion strains, locus YLR113W, strain HOG1, active compounds read low 1.01 | S. cerevisiae deletion strains, locus YLR221C, strain rsa3, active compounds read low 1.01 | S. cerevisiae deletion strains, locus YLR258W, strain gsy2, active compounds read low 1.03 | S. cerevisiae deletion strains, locus YLR262C, strain YPT6 (second series), active compounds read low 1.01 | S. cerevisiae deletion strains, locus YLR262C, strain YPT6, active compounds read low 1.05 | S. cerevisiae deletion strains, locus YLR268W, strain sec22, active compounds read low 0.992 | S. cerevisiae deletion strains, locus YLR320W, strain mms22, active compounds read low 1.04 | S. cerevisiae deletion strains, locus YLR330W, strain CHS5, active compounds read low 1.01 | S. cerevisiae deletion strains, locus YLR342W, strain FKS1 (second series), active compounds read low 1.04 | S. cerevisiae deletion strains, locus YLR342W, strain FKS1, active compounds read low 1.02 | S. cerevisiae deletion strains, locus YLR357W, strain rsc2, active compounds read low 1.06 | S. cerevisiae deletion strains, locus YLR370C, strain arc18, active compounds read low 1.02 | S. cerevisiae deletion strains, locus YLR371W, strain rom2, active compounds read low 1.01 | S. cerevisiae deletion strains, locus YLR384C, strain iki3, active compounds read low 1.02 | S. cerevisiae deletion strains, locus YLR418C, strain cdc73, active compounds read low 1.02 | S. cerevisiae deletion strains, locus YML016C, strain PPZ1, active compounds read low 1 | S. cerevisiae deletion strains, locus YML032C, strain rad52, active compounds read low 1.01 | S. cerevisiae deletion strains, locus YML120C, strain ndi1, active compounds read low 1.02 | S. cerevisiae deletion strains, locus YML124C, strain tub3, active compounds read low 1.01 | S. cerevisiae deletion strains, locus YMR058W, strain fet3, active compounds read low 1.02 | S. cerevisiae deletion strains, locus YMR078C, strain ctf18, active compounds read low 1.02 | S. cerevisiae deletion strains, locus YMR125W, strain sto1, active compounds read low 1.03 | S. cerevisiae deletion strains, locus YMR129W, active compounds read low 1.03 | S. cerevisiae deletion strains, locus YMR205C, strain PFK2, active compounds read low 1.07 | S. cerevisiae deletion strains, locus YMR223W, strain ubp8, active compounds read low 1.03 | S. cerevisiae deletion strains, locus YMR231W, strain pep5, active compounds read low 1.02 | S. cerevisiae deletion strains, locus YMR263W, strain SAP30, active compounds read low 1 | S. cerevisiae deletion strains, locus YMR307W, strain GAS1, active compounds read low 1.02 | S. cerevisiae deletion strains, locus YNL067W, strain RPL9B, active compounds read low 1 | S. cerevisiae deletion strains, locus YNL071W, strain lat1, active compounds read low 1.02 | S. cerevisiae deletion strains, locus YNL128W, strain TEP1, active compounds read low 1.02 | S. cerevisiae deletion strains, locus YNL153C, strain GIM3, active compounds read low 1 | S. cerevisiae deletion strains, locus YNL183C, strain NPR1, active compounds read low 0.956 | S. cerevisiae deletion strains, locus YNL209W, strain ssb2, active compounds read low 1.02 | S. cerevisiae deletion strains, locus YNL233W, strain BNI4, active compounds read low 0.983 | S. cerevisiae deletion strains, locus YNL248C, strain rpa49, active compounds read low 1.01 | S. cerevisiae deletion strains, locus YNL250W, strain rad50, active compounds read low 1.01 | S. cerevisiae deletion strains, locus YNL271C, strain bni1, active compounds read low 1.02 | S. cerevisiae deletion strains, locus YNL298W, strain CLA4, active compounds read low 1.02 | S. cerevisiae deletion strains, locus YNL307C, strain MCK1, active compounds read low 1.02 | S. cerevisiae deletion strains, locus YNL322C, strain KRE1 (second series), active compounds read low 1.01 | S. cerevisiae deletion strains, locus YNL322C, strain KRE1, active compounds read low 1.01 | S. cerevisiae deletion strains, locus YNR049C, strain mso1, active compounds read low 1.03 | S. cerevisiae deletion strains, locus YNR052C, strain pop2, active compounds read low 1.02 | S. cerevisiae deletion strains, locus YOL006C, strain TOP1, active compounds read low 1.05 | S. cerevisiae deletion strains, locus YOL012C, strain htz1 0.803 | S. cerevisiae deletion strains, locus YOL147C, strain pex11, active compounds read low 1.01 | S. cerevisiae deletion strains, locus YOR001W, strain rrp6, active compounds read low 1 | S. cerevisiae deletion strains, locus YOR061W, strain CKA2, active compounds read low 1.02 | S. cerevisiae deletion strains, locus YOR069W, strain VPS5, active compounds read low 1.01 | S. cerevisiae deletion strains, locus YOR070C, strain gyp1, active compounds read low 1.02 | S. cerevisiae deletion strains, locus YOR080W, strain dia2, active compounds read low 1.02 | S. cerevisiae deletion strains, locus YOR083W, strain WHI5, active compounds read low 0.992 | S. cerevisiae deletion strains, locus YOR106W, strain vam3, active compounds read low 1.01 | S. cerevisiae deletion strains, locus YOR136W, strain idh2, active compounds read low 1.02 | S. cerevisiae deletion strains, locus YOR144C, strain elg1, active compounds read low 1.01 | S. cerevisiae deletion strains, locus YOR184W, strain ser1, active compounds read low 1.04 | S. cerevisiae deletion strains, locus YOR231W, strain MKK1, active compounds read low 1.01 | S. cerevisiae deletion strains, locus YOR265W, strain rbl2, active compounds read low 1.02 | S. cerevisiae deletion strains, locus YOR270C, strain vph1, active compounds read low 1.02 | S. cerevisiae deletion strains, locus YOR290C, strain snf2, active compounds read low 1.01 | S. cerevisiae deletion strains, locus YOR316C, strain cot1, active compounds read low 1.01 | S. cerevisiae deletion strains, locus YPL051W, strain arl3, active compounds read low 0.996 | S. cerevisiae deletion strains, locus YPL055C, strain LGE1, active compounds read low 1.02 | S. cerevisiae deletion strains, locus YPL078C, strain atp4, active compounds read low 0.991 | S. cerevisiae deletion strains, locus YPL106C, strain sse1, active compounds read low 1.06 | S. cerevisiae deletion strains, locus YPL240C, strain hsp82, active compounds read low 1.03 | S. cerevisiae deletion strains, locus YPL241C, strain CIN2, active compounds read low 1.01 | S. cerevisiae deletion strains, locus YPL256C, strain CLN2, active compounds read low 0.99 | S. cerevisiae deletion strains, locus YPR119W, strain clb2, active compounds read low 1.01 | S. cerevisiae deletion strains, locus YPR141C, strain kar3, active compounds read low 1.01 | S. cerevisiae deletion strains, locus YPR163C, strain tif3, active compounds read low 1.02 | S. cerevisiae deletion strains, locus YPR167C, strain met16, active compounds read low 1.01 | S. cerevisiae deletion strains, strain wtn01, active compounds read low 1.01 | S. cerevisiae strains, strain wild type, active compounds read low 1.02
